According to PubChem BioAssay (Tox21):
Unmarked numbers belong to inactive results. Inconclusive results are not listed. A call without a number means that no potency is given here. Calls of active or inactive are those of the source. Calls come from the whole dose curve; as a rule, active = well fitted curve in the direction sought with a large enough effect in the repeat runs; inconclusive = weak or mixed curves; inactive = no such curve, though single readings can be large; an effect the other way counts as inactive or inconclusive.

What was measured:
[1] = A CellTox Green Cytotoxicity Assay to monitor cytotoxicity in HEK293 cells - 24 hour (AID 1224875); note: nearly all actives have a fitted effect of over 45% in size; note: potency is the fitted concentration of half-maximal effect
In short: (§1)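 Nonlytic real-time cytotoxicity: HEK293 + CellTox Green reagent plated, 5 h preincubation, pintool compound addition (23 nL in DMSO), 37 C for 40 h, fluorescence measured at successive time points.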

[2] = qHTS RealTime-Glo MT Cell Viability Assay in HepG2 cells - 32 hour (AID 1224877); note: nearly all actives have a fitted effect of over 55% in size
In short: (§2)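 Cell number in HepG2 cultures estimated from NanoLuc luminescence generated by metabolic reduction of a prosubstrate by living cells. The homogeneous, nonlytic format allowed repeated reads at 0, 8, 16, 24, 32 and 40 h of compound exposure.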

[3] = A CellTox Green Cytotoxicity Assay to monitor cytotoxicity in HepG2 cells - 24 hour (AID 1224878); note: nearly all actives have a fitted effect of over 45% in size; note: potency is the fitted concentration of half-maximal effect
In short: (§3)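 Read-out is fluorescence of a cyanine dye excluded from live cells that stains DNA of dead HepG2 cells, with signal proportional to cytotoxicity. Plates were read at 0, 8, 16, 24, 32 and 40 h after compound addition.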

[4] = qHTS RealTime-Glo MT Cell Viability Assay in HEK293 cells - 0 hour (AID 1224880); note: top concentration of the series differs between compounds; nearly all actives have a fitted effect of over 45% in size
In short: (§4)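 Cells were seeded together with NanoLuc luciferase and a prosubstrate that viable cells reduce to a luciferase substrate. After a 5 h incubation at 37 C/5% CO2, compounds were added and luminescence was measured repeatedly during 40 h of treatment.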

[5] = A CellTox Green Cytotoxicity Assay to monitor cytotoxicity in HEK293 cells - 32 hour (AID 1224881); note: nearly all actives have a fitted effect of over 40% in size; note: potency is the fitted concentration of half-maximal effect
In short: as §1

[6] = A CellTox Green Cytotoxicity Assay to monitor cytotoxicity in HepG2 cells - 0 hour (AID 1224882); note: nearly all actives have a fitted effect of over 35% in size
In short: as §3

[7] = A CellTox Green Cytotoxicity Assay to monitor cytotoxicity in HepG2 cells - 32 hour (AID 1224883); note: nearly all actives have a fitted effect of over 50% in size; note: potency is the fitted concentration of half-maximal effect
In short: as §3

[8] = A CellTox Green Cytotoxicity Assay to monitor cytotoxicity in HEK293 cells - 8 hour (AID 1224884); note: nearly all actives have a fitted effect of over 35% in size
In short: as §1

[9] = qHTS RealTime-Glo MT Cell Viability Assay in HepG2 cells - 16 hour (AID 1224885); note: nearly all actives have a fitted effect of over 50% in size; note: potency is the fitted concentration of half-maximal effect
In short: as §2

[10] = qHTS RealTime-Glo MT Cell Viability Assay in HEK293 cells - 24 hour (AID 1224886); note: nearly all actives have a fitted effect of over 50% in size; note: potency is the fitted concentration of half-maximal effect
In short: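 Homogeneous bioluminescent viability format in HEK293 cells (600 cells/well). Following 5 h at 37 C/5% CO2, 23 nL compound was pintooled; the signal was measured repeatedly during 40 h incubation.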

[11] = A CellTox Green Cytotoxicity Assay to monitor cytotoxicity in HEK293 cells - 16 hour (AID 1224888); note: nearly all actives have a fitted effect of over 35% in size; note: potency is the fitted concentration of half-maximal effect
In short: as §1

[12] = A CellTox Green Cytotoxicity Assay to monitor cytotoxicity in HepG2 cells - 8 hour (AID 1224890); note: nearly all actives have a fitted effect of over 45% in size; note: potency is the fitted concentration of half-maximal effect
In short: as §3

[13] = qHTS assay to identify small molecule antagonists of the androgen receptor (AR) signaling pathway using the MDA cell line in the presence of 0.5 nM R1881 - cell viability counter screen (AID 1259242); note: nearly all actives have a fitted effect of over 45% in size; note: potency is the fitted concentration of half-maximal effect
In short: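 Counter screen for cytotoxicity run in the same wells as the AR antagonist reporter screen: MDA-kb2 cells were treated 16 hr with test compounds and 0.5 nM R1881, then live-cell protease activity was measured by fluorescence.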

[14] = biological target: Androgen receptor (Homo sapiens) (UniProt P10275); test: qHTS assay to identify small molecule antagonists of the androgen receptor (AR) signaling pathway using the MDA cell line in the presence of 0.5 nM R1881 (AID 1259243); note: nearly all actives have a fitted effect of over 50% in size; note: potency is the fitted concentration of half-maximal effect
Androgen receptor (Homo sapiens), sequence (P10275 whole entry, looked up): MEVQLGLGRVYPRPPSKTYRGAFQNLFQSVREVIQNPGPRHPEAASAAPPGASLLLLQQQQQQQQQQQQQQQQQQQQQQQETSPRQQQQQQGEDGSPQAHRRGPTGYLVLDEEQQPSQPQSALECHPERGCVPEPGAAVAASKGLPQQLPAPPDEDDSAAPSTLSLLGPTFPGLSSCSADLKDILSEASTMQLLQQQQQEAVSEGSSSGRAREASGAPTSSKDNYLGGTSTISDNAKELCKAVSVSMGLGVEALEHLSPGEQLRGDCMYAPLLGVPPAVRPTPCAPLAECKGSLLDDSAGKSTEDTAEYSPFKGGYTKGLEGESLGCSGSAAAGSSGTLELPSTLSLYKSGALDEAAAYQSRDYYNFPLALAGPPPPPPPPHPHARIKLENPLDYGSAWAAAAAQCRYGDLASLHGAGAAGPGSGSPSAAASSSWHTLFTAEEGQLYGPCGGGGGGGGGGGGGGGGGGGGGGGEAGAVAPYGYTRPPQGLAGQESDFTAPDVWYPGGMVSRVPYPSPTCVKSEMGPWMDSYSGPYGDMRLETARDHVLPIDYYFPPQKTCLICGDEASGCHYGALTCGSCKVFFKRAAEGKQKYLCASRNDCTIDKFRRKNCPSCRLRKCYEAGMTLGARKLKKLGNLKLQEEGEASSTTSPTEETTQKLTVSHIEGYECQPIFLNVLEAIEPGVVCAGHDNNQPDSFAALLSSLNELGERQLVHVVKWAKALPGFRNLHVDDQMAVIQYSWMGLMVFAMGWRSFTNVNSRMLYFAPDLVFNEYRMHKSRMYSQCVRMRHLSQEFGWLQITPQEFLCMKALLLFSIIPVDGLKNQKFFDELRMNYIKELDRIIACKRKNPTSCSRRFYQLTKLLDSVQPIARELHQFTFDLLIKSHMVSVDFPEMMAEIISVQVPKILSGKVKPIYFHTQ
In short: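 Luciferase luminescence is the read-out: compounds are tested for suppressing 0.5 nM R1881-driven MMTV reporter activity in MDA-kb2 cells after 16 hr at 37C.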

[15] = biological target: Estrogen receptor (Homo sapiens) (UniProt P03372); test: qHTS assay to identify small molecule antagonists of the estrogen receptor alpha (ER-alpha) signaling pathway using the BG1 cell line in the presence of 0.1 nM 17-beta-estradiol (AID 1259244); note: nearly all actives have a fitted effect of over 50% in size; note: potency is the fitted concentration of half-maximal effect
Estrogen receptor (Homo sapiens), sequence (P03372 whole entry, looked up): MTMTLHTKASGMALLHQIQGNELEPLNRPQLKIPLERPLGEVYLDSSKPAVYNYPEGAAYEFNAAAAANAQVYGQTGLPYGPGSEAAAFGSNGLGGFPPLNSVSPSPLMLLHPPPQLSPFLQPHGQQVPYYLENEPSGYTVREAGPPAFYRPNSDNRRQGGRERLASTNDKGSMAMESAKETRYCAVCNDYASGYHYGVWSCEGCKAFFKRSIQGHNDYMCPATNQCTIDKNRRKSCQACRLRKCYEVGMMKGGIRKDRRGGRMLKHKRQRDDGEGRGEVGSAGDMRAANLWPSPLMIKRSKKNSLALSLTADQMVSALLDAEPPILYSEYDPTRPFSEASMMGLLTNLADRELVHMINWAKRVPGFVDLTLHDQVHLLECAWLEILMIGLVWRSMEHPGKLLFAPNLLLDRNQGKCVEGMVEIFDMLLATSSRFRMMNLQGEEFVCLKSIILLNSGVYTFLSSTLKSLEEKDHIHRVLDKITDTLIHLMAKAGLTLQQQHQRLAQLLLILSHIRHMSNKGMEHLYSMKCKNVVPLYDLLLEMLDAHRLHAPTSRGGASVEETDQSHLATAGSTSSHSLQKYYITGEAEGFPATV
In short: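 Cells: VM7Luc4E2, endogenous ER-alpha, 4x ERE-luc stable. Pre-culture 5 d, phenol red-free, charcoal-stripped FBS. Plated 24 h, compound + E2 0.1 nM final, 22 h 37C/5% CO2. Readout ONE-Glo luminescence.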

[16] = A CellTox Green Cytotoxicity Assay to monitor cytotoxicity in HepG2 cells - 16 hour (AID 1224876); note: nearly all actives have a fitted effect of over 45% in size; note: potency is the fitted concentration of half-maximal effect
In short: as §3

[17] = qHTS RealTime-Glo MT Cell Viability Assay in HepG2 cells - 0 hour (AID 1224889); note: nearly all actives have a fitted effect of over 50% in size
In short: as §2

[18] = qHTS RealTime-Glo MT Cell Viability Assay in HEK293 cells - 8 hour (AID 1224887); note: nearly all actives have a fitted effect of over 50% in size; note: potency is the fitted concentration of half-maximal effect
In short: as §4

[19] = qHTS assay to identify small molecule antagonists of the estrogen receptor alpha (ER-alpha) signaling pathway using the BG1 cell line in the presence of 0.1 nM 17-beta-estradiol - cell viability counter screen (AID 1259241); note: nearly all actives have a fitted effect of over 40% in size; note: potency is the fitted concentration of half-maximal effect
In short: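 The cell line endogenously expresses full-length ER-alpha and carries four EREs driving luciferase. Cells are cultured 5 days hormone-free, treated 22 hr with compounds and 0.1 nM estradiol, then viability is read by fluorescence.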

[20] = A CellTox Green Cytotoxicity Assay to monitor cytotoxicity in HepG2 cells - 40 hour (AID 1224879); note: nearly all actives have a fitted effect of over 40% in size; note: potency is the fitted concentration of half-maximal effect
In short: as §3

Row | Compound | Potency [1] | Potency [2] | Potency [3] | Potency [4] | Potency [5] | Potency [6] | Potency [7] | Potency [8] | Potency [9] | Potency [10] | Potency [11] | Potency [12] | Potency [13] | Potency [14] | Potency [15] | Potency [16] | Potency [17] | Potency [18] | Potency [19] | Potency [20]
1 | O=C1OCc2ccccc21 | inactive | inactive | inactive | inactive | inactive | inactive | inactive | inactive | inactive | inactive | inactive | inactive | inactive | inactive | inactive | – | – | – | – | –
2 | O=C1CCC/C=C\CCCCCCCCCC1 | inactive | – | – | – | – | inactive | – | inactive | inactive | inactive | inactive | inactive | – | – | – | inactive | inactive | – | – | –
3 | O=C1CCCCCCCCCCCCCC1 | 43.6 µM (active) | – | – | inactive | 43.6 µM (active) | inactive | – | – | inactive | inactive | 43.6 µM (active) | inactive | inactive | – | – | inactive | inactive | inactive | inactive | –
4 | O=C(CCCCCCCCc1cccnc1)N1CCC(C=C(c2ccccc2)c2ccccc2)CC1 | inactive | – | inactive | inactive | inactive | inactive | inactive | inactive | 49 µM (active) | 21.9 µM (active) | inactive | inactive | – | 27.3 µM (active) | – | inactive | inactive | – | – | –
5 | CCCCC/C=C\C=C\C(=O)OCC | inactive | – | 22.8 µM (active) | inactive | – | inactive | 25.6 µM (active) | inactive | – | – | – | inactive | – | – | inactive | inactive | inactive | – | inactive | –
6 | NCc1cccc(C2CCN(C(=O)c3ccc(C#Cc4ccccc4F)o3)CC2)c1 | 49 µM (active) | – | 38.9 µM (active) | inactive | 49 µM (active) | inactive | 43.6 µM (active) | – | 49 µM (active) | 54.9 µM (active) | 49 µM (active) | 49 µM (active) | – | – | 68.6 µM (active) | 38.9 µM (active) | – | 43.6 µM (active) | 68.6 µM (active) | 43.6 µM (active)
7 | C=CCc1cc(S(=O)(=O)c2ccc(O)c(CC=C)c2)ccc1O | inactive | – | inactive | – | inactive | inactive | inactive | inactive | – | 27.5 µM (active) | inactive | inactive | – | inactive | 61.1 µM (active) | inactive | – | 24.5 µM (active) | inactive | inactive
8 | C/C=C/C(=O)OCC(C)C | inactive | inactive | inactive | inactive | inactive | inactive | inactive | inactive | inactive | inactive | inactive | inactive | – | inactive | inactive | – | – | inactive | inactive | inactive
9 | CC1CCC(C(C)(C)O)CC1 (stereo not given) | inactive | inactive | inactive | – | inactive | inactive | inactive | inactive | inactive | inactive | inactive | inactive | – | inactive | – | – | – | inactive | – | inactive
10 | SC1CCCCC1 | inactive | inactive | inactive | inactive | inactive | inactive | inactive | inactive | inactive | inactive | inactive | inactive | inactive | – | – | – | inactive | inactive | – | –
11 | CC(C)(C)c1ccc(OC2CCCCC2O)cc1 (stereo not given) | 54.9 µM (active) | inactive | – | inactive | 49 µM (active) | inactive | – | – | inactive | 54.9 µM (active) | – | inactive | – | 61.1 µM (active) | – | – | – | – | inactive | –
12 | Nc1cc([N+](=O)[O-])ccc1Cl | inactive | inactive | inactive | inactive | inactive | inactive | inactive | inactive | inactive | inactive | inactive | inactive | inactive | – | – | – | inactive | inactive | – | inactive
13 | O=[N+]([O-])c1ccc(CO)cc1 | inactive | – | inactive | – | inactive | inactive | inactive | inactive | inactive | inactive | – | inactive | inactive | inactive | inactive | inactive | inactive | inactive | inactive | inactive
14 | CCOc1ccc([N+](=O)[O-])cc1 | 44.3 µM (active) | inactive | – | inactive | 44.3 µM (active) | inactive | – | – | inactive | – | – | inactive | inactive | – | inactive | – | inactive | – | – | –
15 | Cc1c[nH]c(=O)[nH]c1=O | inactive | – | – | inactive | inactive | inactive | – | inactive | inactive | inactive | inactive | inactive | – | inactive | inactive | – | inactive | inactive | inactive | –
16 | CCOC(=O)[C@H](O)[C@@H](O)C(=O)OCC | – | inactive | inactive | – | inactive | inactive | inactive | inactive | inactive | inactive | inactive | inactive | inactive | inactive | inactive | inactive | inactive | inactive | inactive | inactive
17 | O=C(Nc1ccccc1)c1cc(Cl)ccc1O | inactive | – | – | – | inactive | inactive | 49 µM (active) | – | inactive | – | inactive | inactive | 17.2 µM (active) | – | 12.2 µM (active) | – | inactive | inactive | – | 49 µM (active)
